The panel holds about 83,000 compounds, 20% with a hit somewhere; the sample as a whole holds those more often.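 Results are percent growth after 48 hours of single-concentration exposure. 100 means growth as in untreated cells, lower positive values show inhibition; negative values down to -100 show cell death.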 Values without a mark were called inactive. The source made the active and inactive calls. How the source made its calls: active means growth percent below 10; inactive means the rest.
test system: 786-0 renal; test: NCI-60 one-dose screen, 48 h (100 = growth as untreated, 0 = no growth, -100 = all killed); settings: 10 µM unless noted

**Q.** With CC(C)Cc1ccc(C(C)C(=O)NCc2ccc(Cn3c(=O)sn(-c4ccc(Cl)cc4)c3=O)cc2)cc1 (stereo not drawn) as the compound, how does the growth read?
**A.** 85.3%

**Q.** Which growth does the source give for COc1ccc(Cn2nc3c(c2-c2cc(OC)c(OC)c(OC)c2)-c2oncc2CC3)cc1 here?
**A.** 85.1%

**Q.** Cc1ccc(C(c2c(O)c3cc(Br)ccc3[nH]c2=O)c2c(O)c3cc(Br)ccc3[nH]c2=O)cc1 was tested. Which growth did it give?
**A.** 92.6%

**Q.** How did the growth turn out when CN1CCN(Cc2ccc(NC(=O)c3cncc(C#Cc4cnccc4C(F)(F)F)c3)cc2C(F)(F)F)CC1 was run?
**A.** 89.7%

**Q.** COc1ccc(/C=C/c2n[nH]c3ccc(N4CCOC4=O)cc23)cc1 was tested. Which growth did it give?
**A.** 11.3%

**Q.** Which growth does the source give for COc1cc2nnn3c4ncccc4c(N=O)c3c2cc1OC here?
**A.** 48.2%

**Q.** For Cc1cc2nc(-c3ccccc3)c(-c3ccccc3)nc2cc1C, which growth is on record?
**A.** 95.4%

**Q.** Which growth does the source give for Cc1ccc2[nH]c(=O)cc(-n3nncc3COc3ccc(C=O)cc3)c2c1 here?
**A.** 102%

**Q.** CCCOc1nc(SCCC)nc2c1cnn2-c1ccccc1 was tested. Which growth did it give?
**A.** 105%

**Q.** NC(=O)c1cccc(-c2ccccc2N2CCCCC2)c1 was tested. Which growth did it give?
**A.** 85.3%

**Q.** For COc1cc2ncnc(Nc3ccc(C(=O)/C=C/c4ccc(C(F)(F)F)cc4F)cc3)c2cc1OC, which growth is on record?
**A.** 85.6%

**Q.** CC(=O)OCCCCCNc1ccccc1 was tested. Which growth did it give?
**A.** 101%

**Q.** Which growth does the source give for O=C(Nc1sc2c(c1C(=O)O)CCCC2)c1cccc(C(F)(F)F)c1 here?
**A.** 94%

**Q.** For CCN1C(=O)N(CC)C2NC(SC)=NC21 (stereo not drawn), which growth is on record?
**A.** 102%

**Q.** With C/C(=C(/c1ccccc1)c1ccc(OCC(O)CN2CCOCC2)cc1)c1ccccc1 (stereo not drawn) as the compound, how does the growth read?
**A.** 67.1%

**Q.** For COc1ccc(C(=O)c2cc3c(N)c(C(=O)Nc4ccc(Br)cc4)sc3nc2C)cc1, which growth is on record?
**A.** 58.2%

**Q.** How did the growth turn out when CCOC(=O)Oc1c(OC)cc(C(=O)O[C@@H]2C[C@@H]3CN4CCc5c([nH]c6cc(OC)ccc56)[C@H]4C[C@@H]3[C@H](C(=O)OC)[C@H]2OC)cc1OC was run?
**A.** 78.7%

**Q.** COc1ccc(-c2nc(N/N=C/c3ccco3)nc(N3CCOCC3)c2C#N)cc1 was tested. Which growth did it give?
**A.** 54.7%

**Q.** CCC(=O)c1ccc(O)c(OC)c1 was tested. Which growth did it give?
**A.** 4.29% (active)

**Q.** Which growth does the source give for COc1ccc(-c2nc(N=Nc3c(O)[nH]c4ccccc34)nc(N3CCOCC3)c2C#N)cc1 here?
**A.** 79.7%

**Q.** For CCCCCCCCCCCCCCCC(=O)OC[C@@]1(O)C[C@@]23CC[C@@H]4C(C)(C)[C@H](O)CC[C@@]4(C)[C@@H]2CC[C@H]1C3, which growth is on record?
**A.** 0.227% (active)

**Q.** How did the growth turn out when FC(F)(F)Oc1cccc(-c2cc(NCCCCCCNc3cc(-c4cccc(OC(F)(F)F)c4)nc4ccc(N5CCCC5)cc34)c3cc(N4CCCC4)ccc3n2)c1 was run?
**A.** -83.4% (active)

**Q.** How did the growth turn out when COc1ccc(C2=C(c3ccccc3)c3ccc(OC(C)=O)cc3OC2(C)C)cc1 was run?
**A.** 101%

**Q.** Cc1c2c(cc[n+]1Cc1ccc(F)cc1)c1ccc(OCc3cccc(F)c3)cc1n2Cc1cccc(F)c1 was tested. Which growth did it give?
**A.** -85.8% (active)

**Q.** CC1=CC2(C)/C=C(C)/C=C\CC(O)/C=C3/C=CC(=C4C(=O)OC2(CC1C)C4=O)OC3 (stereo not drawn) was tested. Which growth did it give?
**A.** -92.1% (active)

**Q.** How did the growth turn out when O=C1OC(=O)C2C1CC=CC2c1ccccc1 (stereo not drawn) was run?
**A.** 94.9%

**Q.** With C=C(C)[C@H]1CC/C(C)=C/CC[C@]2(C)O[C@H]2CC/C(COC(=O)[C@@H](OC(C)=O)[C@H](NC(=O)c2ccccc2)c2ccccc2)=C\[C@@H]1O as the compound, how does the growth read?
**A.** 85.1%

**Q.** For O=C(O)c1cn(C2CC2)c2cc(N3CCN(C(=O)C[n+]4cccc5ccccc54)CC3)c(F)cc2c1=O, which growth is on record?
**A.** 48.5%

**Q.** With COc1ccc(Nn2c(SCC(=O)Nc3nc(-c4ccc(Cl)cc4)cs3)nc(C)c2C)cc1 as the compound, how does the growth read?
**A.** 59.5%

**Q.** Cn1c2c(Cl)c(Cl)ccc2c2cc(N)[nH]c(=O)c21 was tested. Which growth did it give?
**A.** 70.2%

**Q.** For CC(=O)c1c[nH]c2ccc(-c3ccnc(Nc4ccc(NC(=O)c5cccc(F)c5)c(CN5CCOCC5)c4)n3)cc12, which growth is on record?
**A.** 5.7% (active)

**Q.** Which growth does the source give for Clc1nc(Nc2ccccc2)nc(Nc2ccccc2)n1 here?
**A.** 84.4%

**Q.** How did the growth turn out when O=C1Nc2c(ccc(Cl)c2Cl)/C1=C/c1ccccn1 was run?
**A.** 12.5%

**Q.** Cc1ccc2nc3c(cc2c1)CSc1nnc(-c2ccc[nH]c2=S)n1N3 was tested. Which growth did it give?
**A.** 98.7%

**Q.** For CN1CCN(C(=O)[C@]2(C)CC[C@]3(C)CC[C@]4(C)C(=CC(=O)[C@@H]5[C@@]6(C)CCC(=O)NC(C)(C)[C@@H]6CC[C@]54C)[C@@H]3C2)CC1, which growth is on record?
**A.** 93.5%

**Q.** For COc1ccc(-c2nn(Cc3ccccc3)c3c2-c2oncc2CC3)cc1OC, which growth is on record?
**A.** 97.8%

**Q.** How did the growth turn out when O=c1[nH]c2c(s1)CCCC2CN1CCCCC1 (stereo not drawn) was run?
**A.** 96.2%

**Q.** For CC(C)(C)CC(C)(C)Nc1c(-c2ccc3c(c2)OCO3)nc2cnccn12, which growth is on record?
**A.** 67.7%

Reference: PubChem BioAssay (NCI)
